Compound activity as filed in PubChem BioAssay.
Most compounds without a hit are left out; they make up all but 12% or so of the library.
HP1b binding inh = HTS for Inhibitors of HP1-beta Chromodomain Interactions with Methylated Histone Tails; Chromobox protein homolog 1 (Homo sapiens), P83916; AlphaScreen HP1-beta / biotin-H3K9me3 peptide binding; Potency, µM (highest dose often 114 µM), for the others: at the top dose activity change, negative = inhibition, most hits filed as inhibitors; actives 0.56% (n = 390,000); also: nearly all actives have a fitted effect of over 70% in size
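Compound inhibition of the preformed complex between 50 nM HP1-beta and 50 nM biotinylated H3K9me3 peptide was read by AlphaScreen. Buffer was PBS pH 7.4 with 0.01% Tween-20. Incubations ran 30 min at room temperature, with 10 ug/mL donor/acceptor beads.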
PLK1 PBD inh = qHTS for Inhibitors of PLK1-PDB (polo-like kinase 1 - polo-box domain): Primary Screen. Plk1 PBD binding of FITC phosphopeptide, fluorescence polarization. Potency, µM, without a hit: max response, negative = inhibition, usual class: inhibitors. actives 2.8% (n = 360,000); also: series mostly up to about 57 µM; % is scaled to controls: 0 for no effect and ±100 for the full control effect; nearly all actives have a fitted effect of over 65% in size
Target sequence (P53350 whole entry, looked up, the tested form may be a part): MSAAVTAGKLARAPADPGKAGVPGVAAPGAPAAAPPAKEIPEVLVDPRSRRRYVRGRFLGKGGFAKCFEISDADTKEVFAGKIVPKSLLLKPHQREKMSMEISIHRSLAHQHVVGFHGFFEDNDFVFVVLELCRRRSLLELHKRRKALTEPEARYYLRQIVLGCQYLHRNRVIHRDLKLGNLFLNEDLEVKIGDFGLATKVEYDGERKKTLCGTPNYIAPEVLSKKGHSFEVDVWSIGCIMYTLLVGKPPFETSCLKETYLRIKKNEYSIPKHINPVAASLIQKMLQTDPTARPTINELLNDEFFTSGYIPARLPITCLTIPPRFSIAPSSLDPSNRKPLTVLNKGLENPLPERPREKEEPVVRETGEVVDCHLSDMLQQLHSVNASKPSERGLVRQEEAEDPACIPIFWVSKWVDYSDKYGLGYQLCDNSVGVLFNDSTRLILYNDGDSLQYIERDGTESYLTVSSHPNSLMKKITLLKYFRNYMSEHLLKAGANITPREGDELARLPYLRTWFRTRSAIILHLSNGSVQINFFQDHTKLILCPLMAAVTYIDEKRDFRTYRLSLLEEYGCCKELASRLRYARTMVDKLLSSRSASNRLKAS
Sfp PPTase inh = qHTS Assay for Inhibitors of Bacillus subtilis Sfp phosphopantetheinyl transferase (PPTase) | actives 3.5% (n = 310,000) | Potency, µM, for inactives: largest response in the series, negative = inhibition, most hits filed as inhibitors | Biochemical Sfp PPTase activity, qHTS | 4'-phosphopantetheinyl transferase ffp (Bacillus subtilis), Q9F4F7;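 also: the enzyme is Sfp with the accession as filed and its product quenches rhodamine fluorescence; 0% = enzyme reaction without inhibitor and -100% = no enzyme wells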
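Step 1, compound plus 15 nM Sfp-PPTase, 15 min, room temperature. Step 2, add rhodamine-CoA (5 uM) and BHQ-2-YbbR (12.5 uM). Step 3, read 525/598 nm fluorescence at 0 and 30 min.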
G9a block = qHTS Assay for Inhibitors of Histone Lysine Methyltransferase G9a; actives 8.8% (n = 350,000); G9a H3K9 monomethylation, AlphaScreen, 2 h; Potency, µM (top dose mostly 102 µM), without a hit: at the top dose activity, negative = inhibition, usual class: inhibitors; AID 504332, 2011; also: % is scaled to controls: 0 for no effect and ±100 for the full control effect; nearly all actives have a fitted effect of over 75% in size
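G9a (20 nM) preincubated 15 min RT with compounds, then 500 nM biotinylated H3K9 peptide and 20 uM SAM added; 2 h RT reaction. Monomethyl-H3K9 product detected by AlphaScreen with anti-H3K9me1 antibody, streptavidin donor and anti-rabbit IgG acceptor beads.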
BAZ2B inh = qHTS Assay for Inhibitors of BAZ2B. Bromodomain adjacent to zinc finger domain protein 2B (Homo sapiens), Q9UIF8. AlphaScreen BAZ2B-H3K14Ac peptide displacement. Potency, µM (highest dose often 114 µM), without a hit: at the highest dose activity change, negative = inhibition, most hits filed as inhibitors. actives 4.4% (n = 360,000). AID 504333, 2011; also: % is scaled to controls: 0 for no effect and ±100 for the full control effect; nearly all actives have a fitted effect of over 60% in size
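AlphaScreen displacement of biotin-H3(5-23)K14Ac peptide (50 nM final) from BAZ2B (50 nM final) in PBS pH 7.4, 0.01% Tween-20; complex preformed 30 min RT, then compounds (top 110 uM) 30 min RT, beads 20 min dark.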
JMJD2A Tudor inh = qHTS Assay for Inhibitors of JMJD2A-Tudor Domain | Lysine-specific demethylase 4A (Homo sapiens), O75164 | Potency, µM (doses to about 114 µM), inactives show top-dose activity change, negative = inhibition, actives largely listed as inhibitors | AlphaScreen JMJD2A-Tudor / H3K4me3 peptide binding | actives 4.4% (n = 390,000); also: % is scaled to controls: 0 for no effect and ±100 for the full control effect; nearly all actives have a fitted effect of over 50% in size
Active calls of the source: *; ? = inconclusive; / = no result shown; [ ] = remark or other dose. Calls follow the shape of the dose curve; as a rule, active = well fitted curve in the direction sought with a large enough effect; inconclusive = small, poorly fitted or top-dose-only effect, or another doubt; inactive = no such curve, though single readings can be large; an effect the other way counts as inactive or inconclusive. Potency is read from the fitted curve at half-maximal effect.

SMILES	HP1b binding inh	PLK1 PBD inh	Sfp PPTase inh	G9a block	BAZ2B inh	JMJD2A Tudor inh
CC(C)C[C@@H](CN)NC(=O)c1nc[nH]c1C(=O)N[C@@H](CC(C)C)C(=O)CNC[C@H](C)NC(=O)c1nc[nH]c1C(=O)N[C@@H](C)C(=O)O	50.2%	-14.1%	/	/	/	79.4µM*
CNS(=O)(=O)c1cn(CC(=O)NCc2ccc(OC)cc2)cc1S(=O)(=O)NC	-5.2%	-16.9%	1.9%	?	3.6%	-14.7%
O=C(Nc1nnc(S(=O)(=O)N2CCCCC2)s1)c1ccccc1Br	49.6%	-8.4%	22.0%	-7.7%	-6.7%	-13.2%
O=C(c1ccc(NS(=O)(=O)c2ccc(F)cc2)cc1)N1CCCCCC1	-14.4%	-3.7%	/	-42.4%	5.0%	-29.2%
Cc1ccc(C(=O)N2CCN(c3cccc(C)c3C)CC2)o1	-5.5%	1.4%	0.0%	70.8µM*	-37.1%	-7.1%
CCOC(=O)c1c(C)[nH]c(C(=O)OCC(=O)N(CC(C)C)c2c(N)n(Cc3ccccc3)c(=O)[nH]c2=O)c1C	31.6%	21.8%	/	15.8µM*	1.3%	-21.2%
Brc1ccc(CN2CCc3nc(N4CCN(c5ncccn5)CC4)ncc3C2)cc1	-31.7%	/	/	?	50.1µM*	44.7µM*
CC(=O)N1CCN(CC(=O)Nc2cc([N+](=O)[O-])ccc2Cl)CC1	12.3%	-1.9%	-1.4%	39.8µM*	2.6%	-19.8%
CCCC(=O)N1CCCC1(C)C(=O)Nc1ccc2c(c1)CCN2C(C)=O (stereo unspecified)	/	-12.1%	/	/	/	/
CCc1ccc([C@@H]2CC=C(C(=O)O)[C@H](c3ccc(C(C)(C)C)cc3)N2S(=O)(=O)c2ccc(C)cc2)cc1	11.4%	23.8µM*	/	/	/	?
Cc1c(C(=O)Nc2cccc(C(F)(F)F)c2)sc2nc3n(c(=O)c12)CCCC3	42.8%	/	/	3.55µM*	-1.3%	-14.1%
CN(C)c1ccc(NC(=O)CN2CCN(CC(=O)Nc3ccc(F)cc3)CC2)cc1	-12.6%	-4.6%	13.7%	25.1µM*	?	-4.7%[57.1 µM]
CCNC(=O)CCSc1nnc(-c2ccc(O)cc2)o1	-2.5%	/	/	12.6µM*	1.2%	0.3%
COc1ccc(CNc2nc(NCc3ccc(OC)cc3)c3ncn(C4CCCCC4)c3n2)cc1	/	/	0.8%	/	/	/
COc1ccccc1-c1cc(C(=O)Nc2sc3c(c2C#N)CCCC3)no1	?	/	/	3.16µM*	-10.5%	-8.9%
COc1cc(/C=C/C(=O)C2C(=O)C=C(C)OC2=O)cc(OC)c1O (stereo unspecified)	-2.4%	35.4%	-26.3%	50.1µM*	56.2µM*	-30.8%
Nc1ccnc(Oc2ccc(F)cc2)c1	9.6%	-10.4%	1.7%	3.5%[59 µM]	6.6%	-3.5%
CN1c2ccccc2C(C)(C)C12CCCC(=O)N2 (stereo unspecified)	44.7%	-12.9%	-29.5%	8.91µM*	50.1µM*	?
O=[N+]([O-])c1ccc(Cl)c(CN2CCN(c3ncc(Cc4ccccc4)cn3)CC2)c1	/	-5.3%	/	/	/	/
CCN1CCS/C1=C\C=C\C1=[N+](CC)CCS1	44.5%	8.3%	4.3%	3.16µM*	-19.7%	-11.3%
COC(=O)[C@H]1O[C@@H](c2cc(OC)c(C)c(OC)c2O)[C@H](C)[C@@H](O)[C@H]1C	/	/	-17.3%	/	/	/
O=C(Nc1cc(S(=O)(=O)N2CCOCC2)ccc1N1CCCCC1)c1cc(-c2ccccn2)nc2ccccc12	?	4.23µM*	12.6µM*	2.82µM*	-31.3%	79.4µM*
COc1ccccc1NC(=O)CSc1nnc(Cc2cccn2C)n1CCc1ccccc1	-11.2%	0.1%	6.9%	?	50.1µM*	?
O=C(CN1CCN(c2cnn(-c3ccccc3)c(=O)c2Cl)CC1)NC1CCS(=O)(=O)C1 (stereo unspecified)	19.4%	0.0%	/	44.7µM*	1.5%	-10.8%
CC(=O)N1N=C(c2ccccc2)CC1c1ccc(F)cc1 (stereo unspecified)	28.8%	-10.3%	12.7%	-6.0%[0.501 µM]	-6.5%	-6.8%
SMILES	HP1b binding inh	PLK1 PBD inh	Sfp PPTase inh	G9a block	BAZ2B inh	JMJD2A Tudor inh
Cc1ccc(NC(=S)NNC(=S)Nc2ccc(C)cc2C)cc1	?	10.6µM*	12.6µM*	-28.0%	-18.7%	?
N#CCCn1cc(CNCc2cccnc2)c(-c2ccccc2)n1	?	/	/	/	/	8.91µM*
CCCCCC(O)c1ccc([C@H]2CCC(=O)[C@@H]2CCCCCCC(=O)O)cc1 (stereo partly specified)	/	/	2.6%	/	/	/
COC(=O)Cn1cc(/C=C/c2cc[n+](C)cc2)c2ccccc21	11.2%	38.7%	7.0%	44.7µM*	44.7µM*	?
Cc1ccc(NC(=S)c2ccncc2)c(C)c1	52.1%	-4.0%	19.2%	79.4µM*	?	-0.4%
COc1cc(C)c(Cl)cc1S(=O)(=O)NC1CC(C)(C)NC(C)(C)C1	/	/	-20.1%	8.8%	-12.9%	/
O=C(c1ccc(O)c(Cl)c1)N1CCN(S(=O)(=O)c2ccccc2)CC1	12.6%	-6.0%	7.6%	8.3%	-17.4%	-15.1%
COc1ccccc1CNC(=O)Cc1ccc(Br)cc1	35.6%	-11.4%	3.0%	8.3%[59 µM]	-7.8%	-3.0%
NC(=N\N=Cc1ccccc1)/C(N)=N/N=Cc1ccccc1	14.0%	-3.2%	/	/	/	-22.6%
CCCCC1CC2=C(C(=O)OC(C)(C)O2)C(c2ccc3ccccc3c2)O1 (stereo unspecified)	/	1.4%	/	/	/	/
CN1CCN(c2ncc3nc(-c4cc(F)cc(F)c4)c(=O)n(CCc4ccccc4)c3n2)CC1	/	/	-4.8%	-7.9%[0.501 µM]	/	/
Cc1cccc(N2CCN(C(=O)Cc3cn(C)c4ccccc34)CC2)c1C	?	11.9µM*	10.9%	50.1µM*	?	17.8µM*
O=C(O)CCN1C(=O)C2CCCCC2C1=O (stereo unspecified)	36.2%	-2.7%	2.1%	-62.5%	-2.6%	-8.6%
C[C@H]1Cc2c(COc3ccccc3)nc3c(c2CO1)CN(C(=O)C1CCCCC1)CC3	/	/	21.6%	/	/	/
C/C(=N\N=C(/N)SC1CC(=O)N(c2ccccc2)C1=O)c1cccs1 (stereo unspecified)	-3.2%	-1.7%	11.3%	-31.1%[59 µM]	-4.6%	?
